# Inconclusive results are not listed. Active and inactive are the calls of the source.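 The calls were made as follows: active = immobility above 50% at 10 µM after 1 hour; inconclusive = immobility from 15% to 50% at 1 hour; inactive = immobility below 15%.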
# Assay: Assay for General Anesthetic Phenotype in Xenopus Tadpoles
# Settings: startle-response immobility, 1 h, at 10 µM, stronger effect = higher value
# Text: Anesthetic development has remained a largely empirical process. There are growing concerns about the cognitive effects of known general anesthetics and acceleration of the onset of neurodegenerative disease. The compounds' toxicity and multiple specific binding targets in the mammalian brain [4] has made them less attractive as drug leads. This assay was designed for the in vivo follow-up testing of compounds in tadpoles. References: [1] S.L. Bianchi, T. Tran, C. Liu, S. Lin, Y. Li, J.M. Keller, R.G. Eckenhoff, and M.F. Eckenhoff, Brain and behavior changes in 12-month-old Tg2576 and nontransgenic mice exposed to anesthetics. Neurobiol Aging 29 (2008) 1002-10. Z. Xie, Y. Dong, U. Maeda, R.D. Moir, W. Xia, D.J. Culley, G. Crosby, and R.E. Tanzi, The inhalation anesthetic isoflurane induces a vicious cycle of apoptosis and amyloid beta-protein accumulation. J Neurosci 27 (2007) 1247-54. P. Honegger, and J.M. Matthieu, Selective toxicity of the general anesthetic propofol for GABAergic neurons in rat brain cell cultures. J Neurosci Res 45 (1996) 631-6. M.F. Eckenhoff, K. Chan, and R.G. Eckenhoff, Multiple specific binding targets for inhaled anesthetics in the mammalian brain. J Pharmacol Exp Ther 300 (2002) 172-9. C.A. Butts, J. Xi, G. Brannigan, A.A. Saad, S.P. Venkatachalan, R.A. Pearce, M.L. Klein, R.G. Eckenhoff, and I.J. Dmochowski, Identification of a fluorescent general anesthetic, 1-aminoanthracene. Proc Natl Acad Sci U S A 106 (2009) 6501-6. W.A. Lea, J. Xi, A. Jadhav, L. Lu, C.P. Austin, A. Simeonov, and R.G. Eckenhoff, A high-throughput approach for identification of novel general anesthetics. PLoS One 4 (2009) e7150.
# Pre-limb bud Xenopus tadpoles were obtained in large batches from Nasco, Inc. Batches of 10 tadpoles were placed in 20 mm Petri dishes with approximately 20 ml of pond water ("pond water" is approximately a 20-fold dilution of Ringers saline solution). Compounds were added to the pond water from DMSO stock to obtain 100, 10 and 1 microM concentrations. Tadpoles were then incubated with these solutions for 1 hour, and then scored for "anesthesia". Anesthesia in this case is lack of movement in response to a sharp tap on the Petri dish lid, i.e., a lack of startle response. This correlates well to the loss of righting reflex in rodents and the loss of consciousness in humans. The pond water is then changed, and the return of a startle response is monitored for 24 hours. Immobility at 24 hours is considered death.
row,Compound,immobility
1,O=C(Cn1ncccc1=O)NCCc1ccccc1,0% (inactive)
2,COc1ccc(-c2ccc(=O)n(CC(=O)NCCc3ccccc3)n2)cc1OC,10% (inactive)
3,CCCCc1ccc(-c2ccc(=O)n(CC(=O)NCCc3ccccc3)n2)cc1,5% (inactive)

# Same assay, conditions: startle-response immobility, 1 h, measured here: 24 h immobility, toxicity/death, at 10 µM
row,Compound,immobility
1,O=C(Cn1ncccc1=O)NCCc1ccccc1,5%
2,COc1ccc(-c2ccc(=O)n(CC(=O)NCCc3ccccc3)n2)cc1OC,15%
3,CCCCc1ccc(-c2ccc(=O)n(CC(=O)NCCc3ccccc3)n2)cc1,5%

# Reference: PubChem BioAssay AID624098 (National Center for Advancing Translational Sciences (NCATS), 2012)
